# Laboratory results from PubChem BioAssay (NCI).
# About 83,000 compounds went through this panel and 20% of them were active in at least one assay; those are over-represented in the sample as a whole.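 Negative percent growth values reflect cell death: -40 means 40% of the cells present at the start died, and -100 means all died.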 A number with no mark means an inactive call. Active and inactive are the calls of the source.
# Test system: HOP-92 NSCLC
# Test: NCI-60 one-dose screen, 48 h (100 = growth as untreated, 0 = no growth, -100 = all killed)
# Settings: 10 µM unless noted
# Protocol: Growth inhibition of the HOP-92 human Non-Small Cell Lung tumor cell line is measured as a screen for anti-cancer activity. Cells are grown in 96 well plates and exposed to the test compound for 48 hours. Compounds are tested at a single concentration, which is 10^-5 M for most compounds. The reported endpoint is percent growth (GI% or GIPRCNT), where numbers from 0 - 100% represent growth inhibition, and numbers from -100% - 0 represent cell death. For example, a value of 40 represents 60% growth inhibition. A value of 0 means no net growth occurred over the course of the experiment. A value of -40 indicates 40% of cells at the beginning of the experiment died by the end of the experiment. A value of -100 means all cells are dead at the end of the experiment.
# NCI-60 Human Tumor Cell Lines Screen was performed using the standard one-dose NCI protocol, which is described in more detail at https://dtp.cancer.gov/discovery_development/nci-60/default.htm.
# Compounds with GIPRCNT values below 10 were considered active. Activity score was based on GIPRCNT using the following formula: […]
# Score is 0 for GIPRCNT values of 100 or above, 50 for GIPRCNT values of 0, and 100 for GIPRCNT values of -100.
row,Structure (SMILES),growth
1,CCN1CCN(c2cc(C)nc(N(CCCNc3ccnc4cc(Cl)ccc34)Cc3cccs3)n2)CC1,11.6%
2,Cc1cc(N(CCNc2ccnc3cc(Cl)ccc23)Cc2ccc3c(c2)OCO3)nc(N2CCCC2)n1,60.5%
3,NC(=O)N1N=C(c2ccc(Cl)cc2)CC1c1cn(-c2ccccc2)nc1-c1ccc(Cl)cc1 (stereo not given),49.7%
4,Cc1cc(Oc2ccccc2)ccc1Nc1ncnc2ccc(-c3cnc(Cl)c(NS(C)(=O)=O)c3)cc12,-14% (active)
5,COc1cc(OC)c(C(=O)/C=C/c2cc3c(cc2OCc2ccccc2)OC(C)(C)CC3)cc1CC=C(C)C,-21.7% (active)
6,Nc1cc(C(F)(F)F)c(-c2cc(N3CCOCC3)nc(N3CCOCC3)n2)cn1,-42.2% (active)
7,NC(=O)c1n[nH]n2c1nc(=O)c1c3c(sc12)CCCC3,91.7%
8,Nc1c(Cl)cccc1[N+](=O)[O-],96.6%
9,Cc1ccc(-c2cc3c(SCC(=O)Nc4cc(C(F)(F)F)ccc4Cl)nccn3n2)cc1,28.6%
10,NN1C(=O)CSC1=S,102%
11,CCCCCCCC12Cc3ccccc3C1=Nc1c(c3ccccc3n1C)C2=O (stereo not given),93.4%
12,CCOc1cc2ncc(C#N)c(Nc3ccc(OCc4ccccn4)c(Cl)c3)c2cc1NC(=O)/C=C/CN(C)C,39.3%
13,CC12O[C@H](C[C@@H](OC(=O)CCC(=O)O)[C@H]1O)n1c3ccccc3c3c4c(c5c6ccccc6n2c5c31)C(=O)NC4=O,7.85% (active)
14,Cc1cc2c3c(cccc3c1)C(=O)c1ccccc1-2,108%
15,CC1(COc2ccc3c(c2)ncn3-c2ccc3cccc(N4CCC(N)CC4)c3n2)COC1,63.3%
16,C=CC(=O)Nc1cc2c(Nc3ccc(F)c(Cl)c3)ncnc2cc1OCCCN1CCOCC1,-51.7% (active)
17,CO/C=C/C(=O)c1cc2cnc3c(=N)cc(NC(=O)C(C)C)c([nH]1)c23,-16% (active)
18,CCc1nc2ccc(Cc3ccc(C(=O)NO)cc3)cc2c(=O)n1CCc1ccccc1,-29.5% (active)
19,COc1cc2cc(NCc3ccc(F)cc3)nc(C)c2cc1OC,25.3%
20,COc1ncc(-c2ccc3nccc(-c4ccnnc4)c3c2)cc1NS(=O)(=O)c1ccc(F)cc1F,-1.41% (active)

row,Structure (SMILES),growth
1,O=S1(=O)OC(c2ccc(O)c(Cl)c2)(c2ccc(O)c(Cl)c2)c2ccccc21,60.6%
2,COc1cc2ncnc(Nc3ccc(O)cc3)c2cc1OC,78%
3,COc1cc(Nc2ncc(F)c(Nc3ccc4c(n3)N(COP(=O)(O)O)C(=O)C(C)(C)O4)n2)cc(OC)c1OC,-39.5% (active)
4,COc1cc2nccc(Oc3ccc(NC(=O)Nc4cc(C)on4)c(Cl)c3)c2cc1OC,-55.9% (active)
5,C[C@@H](N)c1ccc(C(=O)Nc2ccnc3[nH]ccc23)cc1,55.6%
6,CO[C@H]1C[C@@H]2CC[C@@H](C)[C@@](O)(O2)C(=O)C(=O)N2CCCC[C@H]2C(=O)O[C@H]([C@H](C)C[C@@H]2CC[C@@H](OC(=O)C(C)(CO)CO)[C@H](OC)C2)CC(=O)[C@H](C)/C=C(\C)[C@@H](O)[C@@H](OC)C(=O)[C@H](C)C[C@H](C)\C=C/C=C/C=C/1C,9.36% (active)
7,COc1cc2c(Oc3ccc4[nH]c(C)cc4c3F)ncnc2cc1OCCCN1CCCC1,95.9%
8,O=C(Cn1cncn1)Nc1ccc(-c2nc3ccccc3s2)cc1,93.5%
9,Cc1sc2c(c1C)c(=O)nc1c(-c3nc(-c4ccccc4)cs3)n[nH]n12,98.5%
10,Cn1ccnc1C(=O)/C=C/c1ccc(CC(=O)Nc2ccc(Br)cc2)cc1,61.1%
11,Cc1cccc(Cl)c1NC(=O)c1cnc(Nc2cc(N3CCOCC3)cc(N3CCOCC3)c2)s1,-42.1% (active)
12,O=C(Nc1cccc(Cl)c1)Nc1ncc(CCNc2ncnc3ccsc23)s1,40.9%
13,C=CCN1C(=O)c2cccc3c(-c4ccc5c(c4)ncn5C4CCCCC4)ccc(c23)C1=O,32.4%
14,Cc1cccc(Cl)c1NC(=O)c1cnc(Nc2cc(N3CCOCC3)cc(S(C)(=O)=O)c2)s1,-55.1% (active)
15,CC(C)NC[C@@H](C(=O)N1CCN(c2ncnc3c2[C@H](C)C[C@H]3O)CC1)c1ccc(Cl)cc1,2.39% (active)
16,COC(=O)c1ccc2c(C(=Nc3ccc(N(C)C(=O)CN4CCN(C)CC4)cc3)c3ccccc3)c(O)[nH]c2c1,18.4%
17,Nc1ncnc2c1c(-c1cccc(OCc3ccccc3)c1)cn2C1CC(CN2CCC2)C1 (stereo not given),-21% (active)
18,Cc1cc(C2(c3ccc(O)c(C)c3)OS(=O)(=O)c3ccccc32)ccc1O,78.6%
19,CN1CCC(CNc2ccc3ncc(-c4cccc(OC(F)(F)F)c4)n3n2)CC1,-56.8% (active)
20,O=C(Nc1cnn2ccc(N3CCC[C@@H]3c3cc(F)ccc3F)nc12)N1CC[C@H](O)C1,89.5%
